Source: the supplement of paper PMC13380429

Assays:
[1] = test system: Vero E6 infected with SARS-CoV-2; assay: morphology score (similarity to uninfected cells); higher = more like uninfected cells; details: 24 h
[2] = test system: Vero E6 infected with SARS-CoV-2; assay: SARS-CoV-2 infection rate relative to infected DMSO; higher = more infection, active = 60 or less; details: 24 h

Row | Structure (SMILES) | morphology score [1] | SARS-CoV-2 infection rate [2]
1 | Oc1cccc2cccnc12 [oxyquinoline] (10 µM) | 0.202 | 93.5% (inactive)
2 | CCS(=O)(=O)N1CCC[C@@H]2CN3CCc4cc(OC)ccc4[C@@H]3C[C@@H]21 (10 µM) | 0.0669 | 102% (inactive)
3 | C1CCC2(CC1)CCNCC2 [4,4-pentamethylenepiperidine] (10 µM) | -0.0731 | 104% (inactive)
4 | COc1ccc(NC(=O)c2ccc(-c3ccc(-c4noc(C)n4)cc3C)cc2)cc1OCCN(C)C (0.833333 µM) | 0.282 | 53% (active)
5 | O=C1O[C@H](CO)[C@@H](O)[C@H](O)[C@H]1O [gluconolactone] (10 µM) | 0.0736 | 98% (inactive)
6 | CCC(=O)NC1CCc2cccc(OC)c2C1 (centres undefined) (10 µM) | -0.0478 | 93.5% (inactive)
7 | CCSc1ccc2c(c1)N(CCCN1CCN(C)CC1)c1ccccc1S2 [thiethylperazine] (10 µM) | 0.722 | 29.5% (active)
8 | CCN(CC)CCOC(=O)C1(C2CCCCC2)CCCCC1 [dicycloverine] (10 µM) | 0.311 | 90% (inactive)
9 | N=C(N)Nc1ccc(C(=O)Oc2ccc3cc(C(=N)N)ccc3c2)cc1 [nafamostat] (10 µM) | 0.172 | 108% (inactive)
10 | Cc1cccc(-c2[nH]c(CNc3ccccc3F)nc2-c2ccc3ncnn3c2)n1 (10 µM) | 0.295 | 109% (inactive)
11 | C[C@@H](N)Cc1c[nH]c2ccc(O)cc12 [alpha-methylserotonin] (10 µM) | 0.251 | 97% (inactive)
12 | O[C@@H](CN1CCC(Cc2ccc(F)cc2)CC1)c1ccc(Cl)cc1 (racemic) [eliprodil] (10 µM) | 0.218 | 87% (inactive)
